# Laboratory results: PubChem BioAssay AID686979 (National Center for Advancing Translational Sciences (NCATS), 2013)
# The whole screen tested about 420,000 compounds, of which about 50,000 (12%) were called active. Roughly 26% stayed inconclusive and do not appear here. For the sample, actives were picked, then their nearest neighbours and some compounds at random. Unmarked numbers belong to inactive results. Calls come from the whole dose curve; as a rule, active = well fitted inhibition curve with a large enough effect; inconclusive = small, poorly fitted or top-dose-only effect; inactive = flat fitted curve, though single readings scatter.
# Experiment: qHTS for Inhibitors of human tyrosyl-DNA phosphodiesterase 1 (TDP1): qHTS in cells in presence of CPT; note: nearly all actives have a fitted effect of over 55% in size
# Conditions: chicken DT40 Tdp1-/-;hTDP1 cells + 20 nM CPT, ATP luminescence, 48 h; series mostly up to 46.2 µM; activity change, negative = growth inhibition: at the top concentration
# Summary of the method: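 Chicken DT40 Tdp1-/- cells complemented with human TDP1, 400 cells/well, exposed to compounds plus 20 nM camptothecin for at least 48 h at 37 C; viability read as ATP content by CellTiter-Glo luminescence.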
# % is set by controls: 0 for no effect and ±100 for the full control effect; potency is the fitted concentration of half-maximal effect.
Compound,"activity change, negative = growth inhibition",Potency
CC(=NCc1ccco1)C1=C(O)c2ccccc2C1=O,-25%,–
Cc1ccc2nc(Nc3ccccc3O)nc(-c3ccccc3)c2c1,-22.7%,–
CCN(CC(=O)Nc1ccc(S(=O)(=O)N2CCCC2)cc1)CC(=O)Nc1cccc(OC)c1,-0.0362%,–
CC(C)(C)S(=O)(=O)c1ccccc1-c1noc(-c2ccccc2)c1C(N)=O,14.1%,–
COc1ccccc1N(CC(=O)N/N=C(\C)c1ccccc1O)S(=O)(=O)c1ccc(C)cc1,-94.3%,–
O=C(CSc1nnc(-c2ccncc2)n1-c1ccc(Cl)cc1)Nc1ccc(C(=O)O)cc1,-4.12%,–
CN1CCN(S(=O)(=O)c2ccc(N3CCN(c4ccccc4O)CC3)c([N+](=O)[O-])c2)CC1,–,23.1 µM (active)
COc1ccc(CCNC(=O)C2CCCN(S(=O)(=O)c3ccc(OC)cc3)C2)cc1 (centres undefined),-3.58%,–
NCCCCC(C(=O)O)N(C(=O)OCc1ccccc1)C(=O)OCc1ccccc1 (centres undefined),-4.29%,–
CCN(C(=O)CSc1nnc(-c2ccc(OC(F)F)cc2)n1N)C1CCS(=O)(=O)C1 (centres undefined),-1.93%,–
COc1ccc(/C=C2/CCCc3ccccc3C2=O)cc1,–,5.8 µM (active)
CC(C)Oc1ccc(CN2CCC(n3nccc3NC(=O)c3cccnc3)CC2)cc1,-19.1%,–
CCC1(CC)C(=O)C2=C3C1[C@H](C(=O)OC)C=C(C(=O)OC)C[C@H]3[C@H]1C(=O)N(Cc3ccccc3)C(=O)[C@H]1[C@H]2C (some centres undefined),–,4.61 µM (active)
CN(C)S(=O)(=O)c1ccc(NC(=O)N2CCOCC2)cc1,-5.71%,–
COc1ccccc1CNC(=O)[C@@H]1CCCN1C(=O)[C@@H]1Cc2ccccc2CN1C(=O)OC(C)(C)C,–,18.4 µM (active)
CCN(CC)CCCN=C(N)N,-4.33%,–
Cc1cc(C)c(C)c(S(=O)(=O)Nc2cccnc2)c1C,2.32%,–
O=C(NCCCN1CCOCC1)c1ccccc1NS(=O)(=O)c1ccc(Br)cc1,2.63%,–
COc1ccc2[nH]cc(CCN3C(=O)c4ccc(C(=O)O)cc4C3=O)c2c1,-5.94%,–
O=C(COC(=O)c1ccc(O)cc1O)c1ccc2c(c1)OCCO2,-7.19%,–
CCOC(=O)c1c(S(=O)(=O)N2CCC(C(=O)NCc3ccccc3OC)CC2)c(C)n(C)c1C,-1.17%,–
COc1ccccc1C(=O)NC(CCSC)C(=O)NNC(=O)c1csc(N2CCOCC2)n1 (centres undefined),-12.3%,–

Compound,"activity change, negative = growth inhibition",Potency
Cc1c(S(=O)(=O)N2CC(C)CC(C)C2)c(=O)n(C)c(=O)n1C (centres undefined),21.5%,–
COc1ccc(-c2cc(C(F)(F)F)n3nc(C(=O)N4CCOCC4)c(Cl)c3n2)cc1,–,16.4 µM (active)
Cc1nnc(SCC(=O)N2CCc3ccccc32)n1-c1ccccc1,7.14%,–
O=C(Nc1ccccc1C(=O)O)c1ccc(N2C(=O)C3CC=CCC3C2=O)cc1 (centres undefined),6.38%,–
O=C(C1=C[C@H](c2coc3ccccc3c2=O)C[C@H](OCc2ccc(CO)cc2)O1)N1CCOCC1,-21.8%,–
COc1ccc(CC(N)c2csc(NC(=O)Nc3ccc(C(C)C)cc3)n2)cc1 (centres undefined),–,6.51 µM (active)
CCCn1c(NCc2ccccc2F)nc2ccccc21,5.1%,–
CSC1=NC2(C)CCCCC2C12C=CC(=O)C=C2 (centres undefined),-2.58%,–
CCOc1ccc(C(O)Cn2c(=N)n(CCN3CCCCC3)c3ccccc32)cc1 (centres undefined),–,20.6 µM (active)
Cc1csc(=NC(=O)c2ccccc2)n1CCO,-1.5%,–
COc1ccc(-c2cnc3c(c2)C(=O)N([C@H](C)CO)C[C@@H](C)[C@H](CN(C)Cc2ccccc2)O3)cc1,–,14.6 µM (active)
CCc1cccc(NC(=O)CCC(=O)O)c1,-0.994%,–
O=C(NCCCN1CCOCC1)C1CCCN(S(=O)(=O)N2CCCCC2)C1 (centres undefined),-7.98%,–
CCn1cc(C(=O)OCC(=O)Nc2cc(C)cc(C)c2)c(=O)c2ccc(C)nc21,-22.5%,–
CC(=O)N1c2ccc(S(=O)(=O)N(C)CC(=O)N(C)Cc3ccccc3)cc2CC1C (centres undefined),-18.2%,–
COc1ccc(NC(=O)N(C)C[C@H]2Oc3ccc(NC(=O)C4CC4)cc3C(=O)N([C@H](C)CO)C[C@@H]2C)cc1,4.69%,–
COc1ncnc2c1ncn2CCCNCCN1CCOCC1,7.08%,–
O=C(CSc1nc(=O)n(Cc2cccnc2)c2c1CCC2)Nc1ccc(F)cc1F,-2.59%,–
O=C(NCc1cccc(Cl)c1)C1=CC=CN2CCS(=O)(=O)N=C12,-1.14%,–
OC(CNC1CCCC1)COc1ccc(F)cc1 (centres undefined),-16.4%,–
CCCCn1c(SCC(=O)N2CCCC2=O)nc2cc(S(N)(=O)=O)ccc21,-16%,–
O=C(NC(Cc1ccc(O)cc1)C(=O)O)/C(=C/c1ccccc1)NC(=O)c1ccccc1 (centres undefined),-11.8%,–

Compound,"activity change, negative = growth inhibition",Potency
CCCc1ccc(OCc2ccc(C(=O)N/N=C/c3cccc([N+](=O)[O-])c3)o2)c(OC)c1,–,8.2 µM (active)
COC(=O)c1ccccc1NC(=O)CSc1nc2c(c(=O)[nH]1)CCC2,-3%,–
O=C(Cc1c(O)c2ccccc2[nH]c1=O)NCc1ccccc1,1.16%,–
CCCCCc1c(-c2cccc(Br)c2)ncn1CCc1ccccc1OC,–,11.6 µM (active)
COC(=O)c1onc(-c2c(OC)cc(OC)cc2OC)c1C(=O)OC,-5.28%,–
CN(C)S(=O)(=O)c1ccc(N/C=C(\[N+](=O)[O-])S(=O)(=O)c2ccccc2)cc1,0.564%,–
Cc1cccc2c(=O)n3c(nc12)CCCCC3,-29.8%,–
CC(C)NC(=O)N1Cc2cc(C(=O)NCC(F)(F)F)nc(-c3cccc(-c4cc5ccccc5o4)c3)c2[C@@H]1CCO,–,18.4 µM (active)
Cc1cc(C(F)(F)F)nc(SCC(=O)Nc2nccs2)n1,-8.46%,–
CSc1ccc(CNCCN2CCOCC2)cc1,-4.96%,–
COc1ccccc1-c1nc(N2CCN(C)CC2)c2ccccc2n1,7.98%,–
Cc1cnc(NC(=O)CSc2nnc(-c3ccccc3)n2Cc2ccccc2)s1,-13.7%,–
CC1CCCC(C)N1C(=O)CSc1nnnn1C1CCCC1 (centres undefined),-3.92%,–
CC1CCCCC12NC(=O)N(CC(=O)Nc1ccc(S(=O)(=O)Nc3ncccn3)cc1)C2=O (centres undefined),0.923%,–
NC(=O)C[n+]1cccc(C(N)=O)c1,-1.13%,–
NC(=O)C1CCN(C(=O)/C(=C/c2ccco2)NC(=O)c2ccccc2)CC1,14.3%,–
CC(=O)O[C@]1(C(C)=O)CC[C@H]2[C@@H]3CCC4=CC(=O)CC[C@]4(C)[C@@]3(F)[C@@H](O)C[C@@]21C,-16.5%,–
COC(=O)c1ccc(CNC(=O)c2ccc(S(=O)(=O)N3CCCCCC3)cc2)cc1,-1.03%,–
COc1ccc([N+](=O)[O-])cc1NC(=O)CC1SC(=Nc2cccc(C)c2C)N(/N=C(\C)c2ccc(C)cc2)C1=O (centres undefined),12.7%,–
COc1ccc(CNC(=O)CN(c2ccc(OC)c(Cl)c2)S(=O)(=O)c2ccc(C)cc2)cc1,–,25.9 µM (active)
